# Hits are enriched below; roughly 1.3% of the tested compounds scored in any of these assays.
# Rango-impB inh: qHTS Assay for Inhibitors of Rango (Ran-regulated importin-beta cargo) - Importin beta complex formation. Rango CFP/YFP FRET sensor + importin beta, 45 min. Potency, µM (series often up to 92.2 µM), inactives show at the highest dose inhibition of complex formation. 340,000 tested, 0.031% active. AID 540263, 2011;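 further: potency means the concentration at half of the fitted maximal effect; 0% = DMSO wells and 100% = buffer wells lacking importin beta; nearly all actives have a fitted effect of over 15% in size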
# Target sequence (Q14974 whole entry, looked up): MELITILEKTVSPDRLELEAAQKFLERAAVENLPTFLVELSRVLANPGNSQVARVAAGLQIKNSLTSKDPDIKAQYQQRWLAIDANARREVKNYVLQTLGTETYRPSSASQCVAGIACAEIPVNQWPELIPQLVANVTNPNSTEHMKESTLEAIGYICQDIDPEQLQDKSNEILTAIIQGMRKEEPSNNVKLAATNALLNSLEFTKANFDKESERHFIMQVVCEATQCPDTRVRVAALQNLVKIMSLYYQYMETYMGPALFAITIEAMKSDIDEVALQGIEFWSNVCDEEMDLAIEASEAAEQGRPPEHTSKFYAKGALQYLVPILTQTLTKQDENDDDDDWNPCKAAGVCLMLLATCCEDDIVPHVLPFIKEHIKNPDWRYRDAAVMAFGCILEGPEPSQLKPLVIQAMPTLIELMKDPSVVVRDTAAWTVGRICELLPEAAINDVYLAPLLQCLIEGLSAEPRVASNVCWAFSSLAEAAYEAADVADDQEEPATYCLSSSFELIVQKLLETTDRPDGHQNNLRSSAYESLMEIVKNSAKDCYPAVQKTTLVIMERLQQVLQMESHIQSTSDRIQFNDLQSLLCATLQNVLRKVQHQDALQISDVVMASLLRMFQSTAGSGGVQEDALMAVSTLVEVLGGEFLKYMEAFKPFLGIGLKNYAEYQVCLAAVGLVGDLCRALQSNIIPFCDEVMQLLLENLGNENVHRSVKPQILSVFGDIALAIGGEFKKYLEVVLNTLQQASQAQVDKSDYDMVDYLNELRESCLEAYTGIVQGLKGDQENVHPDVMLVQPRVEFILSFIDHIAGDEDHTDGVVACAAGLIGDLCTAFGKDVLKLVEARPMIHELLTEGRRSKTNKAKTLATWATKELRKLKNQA
#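 FRET biosensor Rango (snurportin 1 IBB between N-terminal EYFP and C-terminal Cerulean), 50 nM in PBS/1 mM DTT/0.02% Tween-20/0.1% BSA, preincubated 5 min RT with compound; 0.125 microM importin beta added, 45 min RT, CFP/YFP FRET ratio read.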
# Rango dissoc inh: qHTS Assay for Inhibitors of RanGTP induced Rango (Ran-regulated importin-beta cargo) - Importin beta complex dissociation. AID 540253, 2011. Potency, µM (top dose mostly 46.1 µM), for the others: top-dose activity change, negative = inhibition. 340,000 tested, 0.071% active. Biochemical FRET Rango-importin beta, RanGTP-induced dissociation; further: potency means the concentration at half of the fitted maximal effect; % of control where 0% means no effect; nearly all actives have a fitted effect of over 45% in size
#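 Rango FRET biosensor (snurportin-1 IBB flanked by N-terminal EYFP and C-terminal CFP10) at 0.1 uM, with 0.25 uM importin beta in PBS, 1mM DTT, 0.02% Tween-20, 0.1% BSA. 0.6 uM Ran, 2mM GTP and 0.2 uM RCC1 were then added for 45 min at room temperature. Inhibition read as loss of FRET rise.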
# KCNH2 3.1 inh: qHTS for Inhibitors of KCHN2 3.1: Mutant qHTS; 340,000 tested, 0.95% active; activity change, % (tested at about 1.8 µM); U2OS KCNH2 3.1, thallium flux FluxOr; stronger effect = lower value;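 active means maximum activity change below -70%; inconclusive means maximum activity change from -70% to -50%; inactive means maximum activity change above -50%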;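 further: thallium influx rate constant from kinetic fluorescence after stimulation buffer; on the % scale 0 is the no-effect control and ±100 the full control effect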
#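 Thallium flux via FluxOr fluorescence (Red40 quencher, 45 min loading) in U2OS cells virally expressing the KCNH2 3.1 isoform (1.77 x 10^8 /mL virus, overnight at 37 C). Rate constants from 2-min kinetic reads post-stimulation, normalised to positive and negative controls.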
# hERG WT inh: qHTS for Inhibitors of KCHN2 3.1: Wildtype qHTS | 340,000 tested, 0.37% active | activity change, % at 1.84 µM | U2OS, BacMam KCNH2, thallium flux FluxOr; stronger effect = lower value | AID 720551, 2013 | Voltage-gated inwardly rectifying potassium channel KCNH2 (Homo sapiens), Q12809;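 active means maximum activity change below -70%; inconclusive means maximum activity change between -70% and -50%; inactive means maximum activity change above -50%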; further: on the % scale 0 is the no-effect control and ±100 the full control effect
#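 U2OS cells were transduced with wild-type KCNH2 virus (2.03 x 10^8 / mL) for 4 h at room temperature, then cultured overnight at 37 C. Thallium flux was read with FluxOr dye. Rate constants were normalized to DMSO controls.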
# An asterisk follows results filed as active; ? = inconclusive. Unless noted, the call rests on the fitted dose curve.
SMILES,Rango-impB inh,Rango dissoc inh,KCNH2 3.1 inh,hERG WT inh
OC(CNCCC(c1ccccc1)c1ccccc1)COc1ccccc1 (centres undefined),-2%,17%,-97*,-11
Oc1cccc(C(=S)N2CCCCC2)c1,?,-16%,-146*,-4
CCOC(=O)c1c(/N=C/C2C(=O)CC(C)(C)CC2=O)sc2c1CCCC2,?,?,20,-9
COc1cc(CNC(=O)c2cc(C(=O)NCc3cc(OC)cc(OC)c3)n(C)n2)cc(OC)c1,-2%,-2%,-11,-8
CC(C)CCC(CCN1CCOCC1)c1ccc2c(c1)OCO2 (centres undefined),-4%,10%,-111*,-115*
Cc1cc(C)c2[nH]c(=O)c(CN(Cc3ccco3)C(=S)NCC3CCCO3)cc2c1 (centres undefined),2%,-25%,-7,-6
COC(=O)c1cc(S(=O)(=O)NCC2CCN(Cc3ccccc3F)CC2)c[nH]1,-1%,-8%,-118*,11
CC(=O)C1=C(O)C(=O)N(c2cc(C(C)(C)C)on2)C1c1ccc(C(C)C)cc1 (centres undefined),4%,9%,-13,-4
CCN1C(=O)[C@@H]2[C@@H](c3ccc(-c4ccc(F)cc4)cc3)N3CCCC[C@@]3(C(=O)OC)[C@@H]2C1=O,2%,3%,-4,-7
CCOc1cccc(CN2CCCC(C(=O)c3cc(Cl)ccc3OC)C2)c1O (centres undefined),-1%,3%,-115*,-105*
CCOc1ccccc1NS(=O)(=O)c1ccc2oc(=O)ccc2c1,0%,-1%,5,-6
O=C(/C=C/c1ccc([N+](=O)[O-])cc1)N1CCN(c2ccccc2F)CC1,1%,1%,-34,8
OC1CNc2c(ccc3ccccc23)C1 (centres undefined),?,-16%,-13,4
COC(=O)[C@@]12CCCCN1[C@H](c1ccc(-c3cccc(Cl)c3)c(OC)c1)[C@@H]1C(=O)N(C)C(=O)[C@@H]12,-1%,10%,-12,4
C[C@@H]1CN([C@H](C)CO)C(=O)Cc2cc(NC(=O)CCC(F)(F)F)ccc2O[C@@H]1CN(C)S(=O)(=O)c1ccccc1,-1%,2%,23,2
O=C(NN=C1CCCC1)c1ccc([N+](=O)[O-])cc1,0%,-13%,0,-222*
CCOC(=O)c1oc2ccccc2c1COC(=O)CNC(=O)c1cccc(C)c1,-2%,1%,-80*,-1
CC(C)c1ccc(C(=O)Nc2ccc(CN3CCOCC3)cc2)cc1,2%,2%,-76*,9
CN1C[C@@H]2[C@@H]3C(=O)N(C)C(=O)[C@@H]3[C@](C)(C1=O)N2C(=O)c1ccc(F)cc1,2%,-7%,12,7
Cc1ccc(CCNC(=O)C23CN(Cc4ccccc4)CC2C(c2cccc([N+](=O)[O-])c2)=NO3)cc1 (centres undefined),3%,22%,-28,-25
Cc1cc(C)nc(N/N=C/C(Cl)=C/c2ccccc2)n1,0%,4%,-83*,7
O=C(CN1C(=O)NC(CCc2ccccc2)C1=O)Nc1cccc(Br)c1 (centres undefined),-2%,12%,-8,5
O=C(NCc1ccccc1C(F)(F)F)C12CN(Cc3ccccc3)CC1C(c1ccc([N+](=O)[O-])cc1)=NO2 (centres undefined),1%,-4%,-118*,-33
Cc1occc1C(=O)Nc1cnn(CCCC(=O)O)c1,-1%,-5%,9,-8
CC(C)N(CCNCC(O)COc1ccc(C(C)(C)c2ccccc2)cc1)C(C)C (centres undefined),-1%,11%,?,-96*
CCCSc1nc2c(cnn2-c2ccc(C)c(C)c2)c(=O)[nH]1,-3%,7%,-123*,4
COc1ccc(Nc2c(-c3ccc(OC)cc3)nc3cnccn23)cc1,?,-3%,0,1
COc1ccc(C(OCC(O)CNC(C)c2ccccc2)c2ccc(OC)cc2)cc1 (centres undefined),2%,4%,-76*,-14
CN(CC(=O)Nc1cccc(F)c1)C(=O)c1cc([N+](=O)[O-])ccc1N1CCCCC1,-2%,18%,5,-23
COc1ccc(OC(C)C(=O)Nc2cccc(OC)c2)cc1 (centres undefined),0%,0%,-15,1
